The structures appear in SMILES notation. Inconclusive results are not listed. Values without a mark were called inactive. Activity calls are given as the source filed them. The call rests on the fitted dose curve; in most records, active means well fitted inhibition curve with a large enough effect; inconclusive means small, poorly fitted or top-dose-only effect; inactive means flat fitted curve, though single readings scatter.
Potency means the concentration at half of the fitted maximal effect.

The assay deals with W2. The assay can be described thus: qHTS profiling for inhibitors of Plasmodium falciparum proliferation (AID 504749). Further: nearly all actives have a fitted effect of over 60% in size.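 On activity, negative = inhibition: 0% = DMSO vehicle and full inhibition = artemisinin control.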 Conditions: P. falciparum in erythrocytes, SYBR Green DNA, 72 h; series mostly up to 28.7 µM; activity, negative = inhibition: at the top concentration. The essentials: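 Three-day growth assay of blood-stage parasites in erythrocytes (0.3% parasitemia, 2.5% hematocrit) at 37 C, 5% CO2, quantified by SYBR Green DNA staining after overnight detergent lysis.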
For `CC(=O)Oc1ccc(C)cc1`, the “activity, negative = inhibition” value is 7.34%.

Turning to `CC(C)(C)NC[C@H](O)COc1nsnc1N1CCOCC1`, the Potency was 1.51 µM (active).

`Cc1ncc(CO)c(C=O)c1O`: the “activity, negative = inhibition” value is 3.01%. As to `CN(C)CCN1C(=O)c2ccccc2N(C)c2ccccc21`, the Potency was 2.13 µM (active). As to `COc1cc(C)nc(-n2nc(C)cc2OC)n1`, the “activity, negative = inhibition” value is 0.101% [at 12.8 µM]. Still for that read-out and setting: as for `CCCCCCCCCCCCSCCOCCO`, the figure is -1.53%. As for `COc1ccc(C(=O)c2ccccc2)c(O)c1`, the Potency is 13.5 µM (active). On to `OC[C@H]1O[C@@H]2O[C@H]3[C@H](O)[C@@H](O)[C@@H](O[C@H]4[C@H](O)[C@@H](O)[C@@H](O[C@H]5[C@H](O)[C@@H](O)[C@@H](O[C@H]6[C@H](O)[C@@H](O)[C@@H](O[C@H]7[C@H](O)[C@@H](O)[C@@H](O[C@H]8[C@H](O)[C@@H](O)[C@@H](O[C@H]1[C@H](O)[C@H]2O)O[C@@H]8CO)O[C@@H]7CO)O[C@@H]6CO)O[C@@H]5CO)O[C@@H]4CO)O[C@@H]3CO`, for which the “activity, negative = inhibition” value was 2.16%. Take `CCOC(=O)c1c(N)sc2c1CCN(Cc1ccccc1)C2`: the Potency is 4.78 µM (active). As to `CCCCCCCC/C=C\CCCCCCCCN`, the “activity, negative = inhibition” value is 5.96%. The same measure, in the same setting: the result for `N#CCC(=O)NN` reads -8.03%. As to `CN1CCC(OC(c2ccccc2)c2ccccc2)CC1`, the Potency was 3.22 µM (active). With `O=C(c1ccc(F)cc1)C1CCN(CCn2c(=S)[nH]c3ccccc3c2=O)CC1`, the Potency was 2.39 µM (active). Regarding `CC(=O)N[C@@H](CCC(=O)O)C(=O)O`, the “activity, negative = inhibition” value is 1.22%. In the case of `CCCc1ncc(C[n+]2ccccc2C)c(N)n1`, the “activity, negative = inhibition” value was 1.62% [at 12.8 µM].

For the molecule `COc1cc(O)c(C(=O)c2ccccc2)cc1S(=O)(=O)O`, the Potency is 7.57 µM (active). In the case of `Nc1ccc(S(=O)(=O)NCc2ccccc2)cc1`, the “activity, negative = inhibition” value was -0.703%.

Turning to `CN1CCc2cccc3c2[C@H]1Cc1ccc(O)c(O)c1-3`, the Potency was 3.01 µM (active).

On to `CCN(CC)CCOc1ccc2c(c1)C(=O)c1cc(OCCN(CC)CC)ccc1-2`, for which the Potency is 13.5 µM (active). Regarding `CCc1oc2ccccc2c1C(=O)c1cc(I)c(O)c(I)c1`, the “activity, negative = inhibition” value was -1.11%. Consider `CCCCCN=C(N)N/N=C/c1c[nH]c2ccc(OC)cc12`, for which the Potency was 1.51 µM (active). Regarding `O=C(O)CCNC(=O)c1ccccc1`, the “activity, negative = inhibition” value was -4.54%.

Turning to `CCCCC(CC)COC(=O)/C=C/c1ccc(OC)cc1` (stereo not given), the “activity, negative = inhibition” value is -3.34%. Still for that read-out and setting: as for `COc1cc(NS(=O)(=O)c2ccc(N)cc2)ncn1`, the figure is -6.12% [at 12.8 µM]; as for `C=C[C@@]1(C)CC(=O)[C@]2(O)[C@@]3(C)[C@@H](O)CCC(C)(C)[C@@H]3[C@H](O)[C@H](OC(C)=O)[C@@]2(C)O1`, -19.9%.

These data come from PubChem BioAssay (NCATS).
